Measured values reported in PubChem BioAssay (EPA / NIEHS).
Calls of active or inactive are those of the source. The calls were made as follows: active = hit-call score of the fitted dose curve at least 0.9, where 1 is the maximum; inactive = score below 0.9.

Tests used:
[1] = ATG_CRE_CIS: Attagene CIS-FACTORIAL HepG2 Assay for human cAMP Responsive Element (CRE) binding protein 3 (AID 2282926); details: HepG2 CRE cis-reporter, Attagene multiplexed mRNA; actives raise or lower the signal
In short: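 Assay format: transient reporter transfection of HepG2, 24 h treatment, total RNA isolation with DNase I step. Reporter abundance read by fluorescence after PCR and capillary separation; DMSO-normalised gain or loss fitting.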

[2] = target: CCAAT/enhancer-binding protein beta (Homo sapiens) (UniProt P17676); experiment: ATG_C_EBP_CIS: Attagene CIS-FACTORIAL HepG2 Assay for human CCAAT/Enhancer Binding Protein (C/EBP) beta (AID 2282927); details: HepG2 Attagene cis-factorial transcription factor reporter; actives raise or lower the signal
CCAAT/enhancer-binding protein beta (Homo sapiens), sequence (P17676 whole entry, looked up): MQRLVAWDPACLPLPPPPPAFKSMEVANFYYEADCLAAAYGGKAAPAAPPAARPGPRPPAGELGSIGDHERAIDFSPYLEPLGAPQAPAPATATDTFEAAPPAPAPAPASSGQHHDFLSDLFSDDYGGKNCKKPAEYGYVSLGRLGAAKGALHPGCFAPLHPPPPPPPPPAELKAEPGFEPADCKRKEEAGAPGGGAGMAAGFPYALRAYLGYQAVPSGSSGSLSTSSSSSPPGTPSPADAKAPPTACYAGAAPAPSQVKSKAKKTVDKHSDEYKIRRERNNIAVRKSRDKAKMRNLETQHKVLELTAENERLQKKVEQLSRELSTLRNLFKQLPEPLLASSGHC
In short: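 Transiently transfected HepG2 (MRTU library, endogenous TF-driven promoters); 24 h dosing; total RNA → oligo(dT) RT → PCR → 6-FAM primer extension → HpaI digest → CE; fit bidirectionally vs DMSO.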

[3] = ATG_CMV_CIS: Attagene CIS-FACTORIAL HepG2 Assay for human CMV (Internal Marker) (AID 2282928); details: HepG2 CMV promoter reporter, transcription factor profiling; actives raise or lower the signal;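 also: endpoint acts as a background internal control marker rather than a target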
In short: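 Readout: fluorescent reporter cDNA fragments separated by capillary electrophoresis after RT-PCR and HpaI cut. Cells: HepG2 carrying transfected cis-promoter reporter constructs, dosed 24 h. Endpoint serves as background internal-marker control, fit bidirectionally versus DMSO.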

[4] = ATG_DR4_LXR_CIS: Attagene CIS-FACTORIAL HepG2 Assay for human Liver X Receptor (LXR), DR4 submotif (AID 2282929); details: HepG2 Attagene DR4 cis-reporter, mRNA transcription; actives raise or lower the signal
In short: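 DR4 cis-reporter in HepG2, 24 h exposure. Detection: RT-PCR, 6-FAM labelling, CE fragment analysis. Endpoint fitted bidirectionally, DMSO = baseline.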

[5] = target: Aryl hydrocarbon receptor (Homo sapiens) (UniProt P35869); experiment: ATG_Ahr_CIS: Attagene CIS-FACTORIAL HepG2 Assay for human Aryl Hydrocarbon Receptor (Ahr) (AID 2282930); details: HepG2 AhR cis-factorial reporter transcription; actives raise or lower the signal
Aryl hydrocarbon receptor (Homo sapiens), sequence (P35869 whole entry, looked up): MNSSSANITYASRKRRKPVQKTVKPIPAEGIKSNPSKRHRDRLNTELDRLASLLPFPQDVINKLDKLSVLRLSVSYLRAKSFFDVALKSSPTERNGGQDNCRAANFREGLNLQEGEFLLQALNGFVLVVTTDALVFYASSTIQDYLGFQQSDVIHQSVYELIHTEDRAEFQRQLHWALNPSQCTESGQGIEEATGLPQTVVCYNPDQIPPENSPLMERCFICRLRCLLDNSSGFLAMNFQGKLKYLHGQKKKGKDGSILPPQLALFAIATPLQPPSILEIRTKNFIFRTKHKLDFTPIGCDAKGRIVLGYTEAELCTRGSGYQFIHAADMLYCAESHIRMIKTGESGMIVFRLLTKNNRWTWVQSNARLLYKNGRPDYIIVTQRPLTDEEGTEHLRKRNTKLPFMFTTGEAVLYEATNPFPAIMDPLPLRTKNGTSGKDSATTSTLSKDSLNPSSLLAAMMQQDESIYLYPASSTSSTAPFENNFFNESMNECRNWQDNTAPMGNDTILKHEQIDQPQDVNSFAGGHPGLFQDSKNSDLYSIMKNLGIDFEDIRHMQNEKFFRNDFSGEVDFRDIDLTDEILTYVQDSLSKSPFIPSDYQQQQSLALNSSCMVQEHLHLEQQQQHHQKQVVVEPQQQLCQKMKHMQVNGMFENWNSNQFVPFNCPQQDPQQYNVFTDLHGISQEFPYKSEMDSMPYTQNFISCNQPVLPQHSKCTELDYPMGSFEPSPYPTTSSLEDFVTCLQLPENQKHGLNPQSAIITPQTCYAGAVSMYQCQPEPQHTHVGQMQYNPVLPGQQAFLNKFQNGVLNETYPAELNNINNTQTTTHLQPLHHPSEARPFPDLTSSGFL
In short: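 Read-out: reporter mRNA quantified by RT-PCR with fluorescent primer extension and capillary electrophoresis. Human HepG2 liver cells carried transfected cis-promoter reporter units and were exposed to chemical for 24 h; gain or loss fitted relative to DMSO.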

[6] = ATG_AP_2_CIS: Attagene CIS-FACTORIAL HepG2 Assay for human Activator Protein 2 (AP-2) (AID 2282932); details: HepG2 AP-2 cis-reporter, Attagene transcription factor profiling; actives raise or lower the signal
In short: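 Read-out: fluorescent reporter mRNA via RT-PCR and capillary electrophoresis, 24 h post-dose in transiently transfected HepG2. Endogenous factors drive cis-promoter reporters; gain or loss of signal fitted bidirectionally against DMSO.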

[7] = ATG_BRE_CIS: Attagene CIS-FACTORIAL HepG2 Assay for human Bone Morphogenetic Protein (BMP) Response Element (BRE) (AID 2282933); details: HepG2 BMP response element reporter, Attagene transcription factor profiling; actives raise or lower the signal
In short: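 Read-out: reporter mRNA induction quantified by RT-PCR and capillary electrophoresis after 24 h chemical exposure of transfected HepG2 cells. Endogenous factor activity on the BMP response element; gain or loss fitted against DMSO baseline.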

[8] = target: Retinoic acid receptor alpha (Homo sapiens) (UniProt P10276); experiment: ATG_DR5_RAR_CIS: Attagene CIS-FACTORIAL HepG2 Assay for human Retinoic Acid Receptor Alpha (RARE), DR5 submotif (AID 2282934); details: HepG2 Attagene cis-factorial RARE DR5 reporter, mRNA; actives raise or lower the signal
Retinoic acid receptor alpha (Homo sapiens), sequence (P10276 whole entry, looked up): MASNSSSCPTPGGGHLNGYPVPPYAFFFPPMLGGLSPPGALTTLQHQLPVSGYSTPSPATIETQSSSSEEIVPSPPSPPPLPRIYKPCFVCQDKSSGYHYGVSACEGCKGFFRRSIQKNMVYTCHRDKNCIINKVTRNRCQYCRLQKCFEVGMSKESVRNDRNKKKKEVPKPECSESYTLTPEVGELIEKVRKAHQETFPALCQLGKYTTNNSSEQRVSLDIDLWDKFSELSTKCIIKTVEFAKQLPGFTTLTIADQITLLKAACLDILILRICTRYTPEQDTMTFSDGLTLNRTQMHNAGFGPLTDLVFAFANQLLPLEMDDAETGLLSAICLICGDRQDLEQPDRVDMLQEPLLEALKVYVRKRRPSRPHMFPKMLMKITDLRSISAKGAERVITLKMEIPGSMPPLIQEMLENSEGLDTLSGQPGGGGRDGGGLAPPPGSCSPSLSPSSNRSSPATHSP
In short: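 Read-out: DR5-driven reporter transcript measured by RT-PCR, 6-FAM primer extension, HpaI digest and capillary electrophoresis. Human HepG2 liver cells carry transiently transfected cis-element reporter constructs; dosing lasts 24 h. Gain or loss of signal fitted against DMSO baseline.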

[9] = target: Transcription factor E2F1 (Homo sapiens) (UniProt Q01094); experiment: ATG_E2F_CIS: Attagene CIS-FACTORIAL HepG2 Assay for human E2F Transcription Factor 1 (AID 2282935); details: HepG2 Attagene cis-reporter, E2F reporter RNA transcripts; actives raise or lower the signal
Transcription factor E2F1 (Homo sapiens), sequence (Q01094 whole entry, looked up): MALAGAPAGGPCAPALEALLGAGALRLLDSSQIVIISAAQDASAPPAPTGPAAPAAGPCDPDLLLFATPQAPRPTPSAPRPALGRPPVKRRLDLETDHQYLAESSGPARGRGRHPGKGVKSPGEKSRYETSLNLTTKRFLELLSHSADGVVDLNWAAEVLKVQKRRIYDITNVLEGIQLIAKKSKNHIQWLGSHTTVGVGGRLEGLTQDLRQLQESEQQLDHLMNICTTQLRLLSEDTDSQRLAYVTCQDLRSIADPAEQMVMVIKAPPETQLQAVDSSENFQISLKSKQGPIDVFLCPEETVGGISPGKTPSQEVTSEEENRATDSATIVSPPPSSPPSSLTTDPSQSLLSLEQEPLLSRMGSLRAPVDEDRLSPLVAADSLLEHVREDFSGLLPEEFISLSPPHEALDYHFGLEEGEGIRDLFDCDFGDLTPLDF
In short: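 Transient MRTU transfection of HepG2; 24 h compound exposure; RNA → oligo(dT) RT → PCR → FAM label → HpaI cut → CE fluorescence. Gain/loss of signal fit against DMSO.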

[10] = ATG_E_Box_CIS: Attagene CIS-FACTORIAL HepG2 Assay for human Enhancer Box (E-box) (AID 2282936); details: HepG2 E-box cis-reporter transcription, actives raise or lower the signal
In short: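 Transiently transfected HepG2, endogenous TF-driven reporters, 24 h dosing. Readout: RT-PCR plus capillary electrophoresis of fluorescent reporter fragments. Gain or loss of signal fitted bidirectionally against DMSO baseline.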

[11] = ATG_M_61_CIS: Attagene CIS-FACTORIAL HepG2 Assay for M61 Transcription Factor (Internal Marker) (AID 2282937); details: HepG2 Attagene CIS-FACTORIAL M61 internal marker reporter; actives raise or lower the signal
In short: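 Background-control endpoint: HepG2 cells with cis-regulated reporter constructs, 24 h exposure, reporter mRNA detected via fluorescent primer extension and capillary electrophoresis; values from bidirectional fitting with DMSO baseline.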

[12] = ATG_EGR_CIS: Attagene CIS-FACTORIAL HepG2 Assay for human Early Growth Response 1 (EGR1) (AID 2282938); details: HepG2 Attagene CIS-FACTORIAL EGR reporter mRNA; actives raise or lower the signal
In short: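 Endpoint derived by bidirectional fitting versus DMSO vehicle. Method: cis-promoter reporter units transfected into HepG2, 24 h dosing, RNA isolation, RT-PCR with 6-FAM primer extension and HpaI digestion, then capillary electrophoresis fluorescence detection.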

[13] = ATG_M_19_CIS: Attagene CIS-FACTORIAL HepG2 Assay for M19 Transcription Factor (Internal Marker) (AID 2282939); details: HepG2 Attagene CIS-FACTORIAL M19 internal marker reporter; actives raise or lower the signal
In short: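 Readout: fluorescent reporter-transcript fragments by capillary electrophoresis after RT-PCR. Human HepG2 liver cells carried transfected MRTU constructs reporting endogenous transcription-factor activity; exposure 24 h. Gain or loss of signal fitted relative to DMSO.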

[14] = ATG_ERE_CIS: Attagene CIS-FACTORIAL HepG2 Assay for Estrogen Response Element (ERE) (AID 2282940); details: HepG2 ERE cis-reporter, Attagene RNA transcript; actives raise or lower the signal
In short: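 Readout: reporter mRNA induction by RT-PCR, FAM-labelled primer extension, HpaI digestion and capillary electrophoresis, 24 h after dosing transfected HepG2 cells. Endogenous transcription factors act on cis-element-regulated reporters. Gain or loss fitted against DMSO.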

[15] = ATG_Ets_CIS: Attagene CIS-FACTORIAL HepG2 Assay for human Erythroblast Transformation Specific (ETS) (AID 2282941); details: HepG2 ETS cis-reporter transcription, actives raise or lower the signal
In short: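 RT-PCR/capillary electrophoresis fluorescence read-out of reporter mRNA; HepG2 transient multi-reporter transfection; 24 h compound exposure; gain or loss of signal fitted bidirectionally relative to DMSO.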

[16] = target: Hepatocyte nuclear factor 3-beta (Homo sapiens) (UniProt Q9Y261); experiment: ATG_FoxA2_CIS: Attagene CIS-FACTORIAL HepG2 Assay for human Forkhead box A2 (FOXA2) (AID 2282942); details: HepG2 cis-reporter transcription factor activity, 24 h; actives raise or lower the signal
Hepatocyte nuclear factor 3-beta (Homo sapiens), sequence (Q9Y261 whole entry, looked up): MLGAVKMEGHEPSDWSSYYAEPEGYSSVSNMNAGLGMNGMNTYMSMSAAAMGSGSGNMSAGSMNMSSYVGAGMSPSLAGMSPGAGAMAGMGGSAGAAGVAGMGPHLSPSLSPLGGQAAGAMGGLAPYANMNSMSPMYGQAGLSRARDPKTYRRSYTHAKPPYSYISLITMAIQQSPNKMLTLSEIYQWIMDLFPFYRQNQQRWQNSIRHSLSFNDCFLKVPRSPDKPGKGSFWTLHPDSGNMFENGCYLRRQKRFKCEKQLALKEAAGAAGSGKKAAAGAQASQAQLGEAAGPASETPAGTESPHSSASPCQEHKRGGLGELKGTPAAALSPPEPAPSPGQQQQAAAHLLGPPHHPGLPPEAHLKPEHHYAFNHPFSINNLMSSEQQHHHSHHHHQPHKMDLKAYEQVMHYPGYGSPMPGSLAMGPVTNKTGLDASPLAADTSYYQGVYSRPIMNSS
In short: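 Measured: reporter mRNA induction or loss in HepG2 transiently carrying multiple cis-regulated reporter units, 24 h after dosing. Quantified by RT-PCR plus capillary electrophoresis, normalised to DMSO.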

[17] = ATG_FoxO_CIS: Attagene CIS-FACTORIAL HepG2 Assay for human Forkhead box O (FoxO) (AID 2282943); details: HepG2 Attagene cis-reporter, FoxO element, mRNA; actives raise or lower the signal
In short: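 Read-out: fluorescence of 6-FAM-labelled reporter cDNA fragments resolved by capillary electrophoresis. Transiently transfected HepG2 cells were dosed for 24 h; activity fitted in both directions relative to DMSO controls.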

[18] = ATG_GATA_CIS: Attagene CIS-FACTORIAL HepG2 Assay for human GATA Binding Protein (AID 2282944); details: HepG2 GATA cis-element reporter, Attagene multiplex mRNA; actives raise or lower the signal
In short: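 Read-out: fluorescent reporter mRNA fragments resolved by capillary electrophoresis after RT-PCR. Human liver HepG2 cells carried transiently transfected cis-regulated reporter constructs; chemicals incubated 24 h; gain or loss of signal fitted relative to DMSO.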

[19] = ATG_GLI_CIS: Attagene CIS-FACTORIAL HepG2 Assay for human Zinc Finger Protein GLI1 (AID 2282945); details: HepG2, Attagene cis-factorial reporter mRNA, GLI element; actives raise or lower the signal
In short: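 Transiently transfected HepG2 cells report endogenous transcription factor activity via cis-element-driven reporter units. After 24 h compound exposure, reporter mRNA was measured by RT-PCR with capillary electrophoresis; bidirectional fitting against DMSO baseline.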

[20] = ATG_AP_1_CIS: Attagene CIS-FACTORIAL HepG2 Assay for human Activator Protein 1 (AP-1) (AID 2282931); details: HepG2 Attagene cis-factorial AP-1 reporter mRNA; actives raise or lower the signal
In short: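 Cis-regulated reporter units transiently expressed in HepG2 report endogenous transcription-factor activity. Signal: reporter mRNA at 24 h, via RT-PCR and fluorescent capillary electrophoresis. Endpoint derived by bidirectional fitting, DMSO as negative control.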

Measured: AC50

COc1cc(NC(=O)CC(C)=O)c(OC)cc1Cl
active: [5] 40.1 µM
inactive: [1] | [2] | [3] | [4] | [6] | [7] | [8] | [9] | [10] | [11] | [12] | [13] | [14] | [15] | [16] | [17] | [18] | [19]

CCC(C)OC(=O)c1ccc(O)cc1 (centres undefined)
inactive: [1] | [2] | [4] | [20] | [6] | [7] | [8] | [9] | [10] | [11] | [12] | [13] | [15] | [16] | [17] | [19]
active: [3] 67.6 µM | [14] 0.868 µM

Nc1ccc2cc3ccccc3cc2c1
inactive: [1] | [2] | [3] | [4] | [20] | [6] | [7] | [8] | [9] | [10] | [11] | [12] | [13] | [15] | [17] | [18] | [19]
active: [14] 8.48 µM

CC1=CC[C@H]2C[C@@H]1C2(C)C
inactive: [1] | [2] | [3] | [4] | [20] | [6] | [7] | [8] | [9] | [10] | [11] | [12] | [13] | [14] | [15] | [16] | [17] | [18] | [19]
